Drawing on PubChem BioAssay, this text covers inhibition for 17 compounds.

Values without a mark were called inactive. How the calls were made is not given here.

For this test, the target named is Pantothenate synthetase (Mycobacterium tuberculosis (strain ATCC 25618 / H37Rv)) (UniProt P9WIL5). Nature of the test: Recombinant Mtb pantothenate synthetase (PanC) inhibitors, coupled enzyme, confirmatory (AID 375).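 Further: 0% = full reaction with vehicle and 100% = no enzyme background.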 The note with it: coupled enzyme assay; at 10 µM, hits give high values.
Sequence of Pantothenate synthetase (Mycobacterium tuberculosis (strain ATCC 25618 / H37Rv)) (P9WIL5 whole entry, looked up): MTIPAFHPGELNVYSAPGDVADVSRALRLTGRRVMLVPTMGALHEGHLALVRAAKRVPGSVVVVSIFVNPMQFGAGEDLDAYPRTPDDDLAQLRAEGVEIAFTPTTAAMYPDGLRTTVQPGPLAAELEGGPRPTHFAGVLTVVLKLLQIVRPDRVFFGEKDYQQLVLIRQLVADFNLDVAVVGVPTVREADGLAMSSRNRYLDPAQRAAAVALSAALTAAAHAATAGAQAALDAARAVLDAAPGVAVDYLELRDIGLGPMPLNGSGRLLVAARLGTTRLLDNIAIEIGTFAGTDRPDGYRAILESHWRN
For orientation: inhibition means the share of the control response that was lost under treatment. As for `Cc1ccc(S(=O)(=O)N2CCN(c3nc(C(C)C)c4c(c3C#N)CC(C)(C)OC4)CC2)cc1`, the inhibition is 0%.
The result for `CCN(CC)S(=O)(=O)N1CCC(C(=O)NC2CCCc3ccccc32)CC1` (configuration not stated) reads 0%; that for `CCc1nnc(NC(=O)c2ccc(-c3cccc(C(F)(F)F)c3)o2)s1`, 0%.
The result for `COc1ccc(OC)c(C2CC(=O)NC(SC)=C2C#N)c1` (configuration not stated) reads 5%; that for `Cc1cc(C)c(S(=O)(=O)Nc2cccnc2)c(C)c1`, 0%.
Consider `O=C1CCCCCN1CSc1nc2ccccc2s1`, for which the inhibition is 0%.
The result for `CCOC(=O)C1CCCN(CCC(C)c2ccccc2)C1` (configuration not stated) reads 1%; that for `CCS(=O)(=O)c1nc2ccccc2n1Cc1ccccc1Cl`, 1%; that for `CCCCn1c(NCCC)nc2c1c(=O)[nH]c(=O)n2C`, 0%.
The result for `Cc1cc(C)nc(NS(=O)(=O)c2ccc(NC(=O)Cn3c(=O)oc4ccccc43)cc2)n1` reads 1%; that for `COc1ccccc1N1C(=O)c2ccccc2NC1c1ccncc1` (configuration not stated), 3%.
The result for `O=C(CN(c1ccc(F)cc1)S(=O)(=O)c1ccc2c(c1)OCCO2)Nc1cccnc1` reads 0%; that for `CCOc1ccc(NC(=O)COC(=O)Cn2cnnn2)cc1OCC`, 0%.
In the case of `CCN(CC)S(=O)(=O)c1ccc(NC2c3ccccc3C(=O)N2CCN2CCOCC2)cc1` (configuration not stated), the inhibition was 0%.
With `CCOC(=O)c1cccc(NC2c3ccccc3C(=O)N2Cc2ccco2)c1` (configuration not stated), the inhibition is 7%.
The result for `C=CCOC(=O)CC(NC(=O)c1ccccc1)c1ccccc1` (configuration not stated) reads 0%; that for `Cc1c(C(=O)O)sc2ncn(C)c(=O)c12`, 0%.
